Screens: PubChem BioAssay, several laboratories
In the library only some 3.1% were active in any assay of this set; here they are far more common.
EBV LMP1 NFkB = EBV LMP1-driven NF-kappaB luciferase reporter inhibitors, primary screen, cell-based, luminescence, single point; LMP1-induced NF-kappaB luciferase reporter cells; inhibition, % at 12.5 µM; hit rate 0.69% among 350,000; AID 504558, 2011; in the data active means inhibition above about 41%; inconclusive means no clear call, values can overlap the other calls;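 further: 0% = neutral control wells and 100% = reference inhibitor control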
TWEAK Fn14 block = inhibitors of TWEAK-Fn14 signaling, primary screen, luciferase reporter cells, uHTS. TWEAK-stimulated Fn14 reporter cells, luciferase luminescence, 8 h. inhibition, % at 10 µM. hit rate 2% among 360,000. AID 1159606, 2016; in the data active means inhibition above about 50%
TROY NFkB inh = inhibitors of TROY-driven NF-kB signaling, primary screen, Q293 LMP1-TROYcd cells, NF-kB luciferase, uHTS; Q293 LMP1-TROYcd NF-kB luciferase reporter, 4 h; inhibition, % at 10 µM; hit rate 0.98% among 360,000; AID 1347056, 2019;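 active means compounds whose plate-normalised and pattern-corrected inhibition of the luciferase reporter signal at the single screening dose is 50% or more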
PAX8 inh HTS = inhibitors of PAX8-driven TPO luciferase reporter, primary screen, RMG-I cells, single concentration; SteadyGlo, 24 h; inhibition, % at 12.6 µM; hit rate 1.2% among 360,000; AID 652154, 2013;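 active means mean replicate inhibition at least 60% with every replicate also reaching 60%; inconclusive means only one of the two criteria is met; inactive means mean below 60% and not all replicates reaching 60%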;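 further: luciferase light reporting Pax8 driven TPO promoter activity; plate controls were median of neutral control wells for no effect and mitoxantrone controls for full effect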
LGR2 antag = inhibitors of bursicon-induced LGR2 CRE-luciferase signal, primary screen, cell-based, HEK293, CRE-luciferase reporter, bursicon stimulation; hit rate 0.35% among 380,000; AID 720647, 2013; Drosophila bursicon receptor LGR2 (rickets); inhibition, % at 9.99 µM; bursicon-stimulated, 4 h;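 active means drop in luminescence signal, shown as inhibition above about 50% in the replicate tests, limit read from the data, passing the limit was not always enough; inconclusive means probably only some replicates passing the limit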;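 further: agonist challenge used bursicon conditioned medium at about half maximal strength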
EWS-Fli block = EWS/Fli-driven NR0B1 reporter inhibitors, primary screen, A673 cells, NR0B1 luciferase, luminescence, MLPCN library. hit rate 0.67% among 350,000. viability-normalised. inhibition, % at 12.6 µM. AID 651661, 2012;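 active means mean inhibition of at least 50% after viability correction, with every replicate also passing that limit; inconclusive means mean reaches 50% but only one of two replicates passes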;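 further: firefly luciferase signal divided by Alamar Blue viability fluorescence both relative to DMSO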
* marks the source's active call; other numbers are inactive results; ? = inconclusive; · = no result given.

SMILES | EBV LMP1 NFkB | TWEAK Fn14 block | TROY NFkB inh | PAX8 inh HTS | LGR2 antag | EWS-Fli block
CCCCOc1ccc(CSC(CC(=O)O)C(=O)O)cc1 (stereo not drawn) | 1.3 | 69.7* | · | · | · | ·
COc1cccc(N2CCN(C(=O)c3cn(Cc4ccccc4)nc3-c3cccnc3)CC2)c1 | 7.6 | 22.8 | 10.6 | 52.4 | 25.8 | 56.7*
CNC[C@@H]1Oc2ccc(NS(=O)(=O)c3ccc(OC)cc3)cc2C(=O)N([C@@H](C)CO)C[C@@H]1C | · | · | · | 1.7 | -14.6 | -3.4
C=CCNC(=O)[C@@H]1[C@H]2C(=O)O[C@H](c3ccccc3)[C@H](c3ccccc3)N2[C@H](c2ccccc2OCCO)[C@@]12C(=O)N(C(=O)OCCOC)c1ccc(C#CCC(C(=O)OC)C(=O)OC)cc12 | · | · | · | 103.6* | · | 58.5*
C[C@@H]1CN([C@@H](C)CO)C(=O)c2cccc(NC(=O)CCCCCC(=O)Nc3ccccc3N)c2O[C@H]1CN(C)Cc1ccc2c(c1)OCO2 | · | · | · | 56.8 | -13.4 | 18.1
CCCCCCOc1ccc(/C(C)=N/NC2=NCCN2)cc1[N+](=O)[O-] | -39.0 | -50.5 | 5.9 | 9.5 | -10.0 | 59.2*
O=C(CN(C(=O)c1ccc(Cl)cc1)C1CCCCC1)Nc1ccc(Cl)c([N+](=O)[O-])c1 | 5.4 | 51.0* | 34.8 | 41.5 | 19.0 | 16.1
COc1cc(NC(=O)c2cc(-c3ccccc3Cl)on2)cc(OC)c1OC | 5.5 | 24.5 | -2.4 | 8.8 | 13.5 | 61.6*
C/C(=C/c1ccccc1)C(=O)N1CCC(C)CC1 | -6.6 | -8.3 | -28.7 | -28.7 | -2.1 | -17.5
c1ccc2c(-c3ccncc3)c[nH]c2c1 | 76.6* | 20.6 | 30.6 | · | 13.1 | ·
O=C1CC(N2CCN(c3ccccc3)CC2)C(=O)N1c1ccc2c(c1)OCCO2 (stereo not drawn) | 1.4 | 29.5 | 51.4* | · | · | ·
Cc1nccn1CC(O)Cn1c2ccccc2c2ccccc21 (stereo not drawn) | 2.3 | 83.8* | · | · | · | ·
O=C(C[C@@H]1CC[C@@H]2[C@H](COC[C@@H](O)CN2Cc2cccc(F)c2)O1)NCC1CCCCC1 | · | · | · | 26.7 | -14.5 | 1.5
CC(C)(C)[S@](=O)N1Cc2cc(C(=O)NC3CCCCC3)nc(-c3cccc(Br)c3)c2[C@@H]1CCO | · | · | · | -3.6 | 12.3 | 5.3
COc1ccccc1N(C)S(=O)(=O)c1ccc(C(=O)OCC(=O)NCCC2=CCCCC2)cc1 | -0.7 | 54.2* | 30.5 | 15.3 | 8.0 | -13.8
CCC(=O)N1CC2(C1)[C@H](c1ccccc1)[C@H](CO)N2CC1CC1 | · | · | · | 2.5 | 22.0 | 1.8
N#CC1=C(SCC(=O)Nc2ccc(C(=O)O)cc2)NC(=O)CC1c1ccco1 (stereo not drawn) | 4.7 | 97.9* | -1.9 | -34.1 | 7.7 | 3.1
COC(=O)c1cc2n(n1)CCN(Cc1ccc(C)cc1)C2=O | 5.8 | 2.2 | 1.8 | · | -2.9 | ·
CO[C@@H]1CN(C)C(=O)c2ccc(NS(C)(=O)=O)cc2OC[C@@H](C)N(CC2CCCCC2)C[C@H]1C | · | · | · | · | 16.2 | 1.6
O=C(OCc1cccc(Cl)c1)c1cc([N+](=O)[O-])ccc1N1CCOCC1 | -22.1 | 1.8 | 66.8* | 74.5* | 4.5 | -6.5
C[C@@H]1CN([C@@H](C)CO)C(=O)c2cc(NC(=O)CCCCCC(=O)Nc3ccccc3N)ccc2O[C@H]1CN(C)C(=O)Nc1ccc2c(c1)OCO2 | · | · | · | -75.9 | 5.5 | 10.9
Cc1cccc(NC(=O)CN2C(=O)N/C(=C/c3ccc(C)o3)C2=O)c1 | -11.4 | 19.1 | -2.0 | -0.2 | 0.1 | ·
O=C(NCC1CC1)[C@@H]1[C@@H](CO)[C@@H]2Cn3c(ccc(C4=CCCC4)c3=O)[C@H]1N2C(=O)C1CC1 | · | · | · | 6.2 | 0.8 | 4.1
C[C@H](CO)N1C[C@H](C)[C@H](CN(C)Cc2ccc(C(F)(F)F)cc2)OCCCC[C@H](C)Oc2ccc(NS(=O)(=O)c3cccs3)cc2C1=O | · | · | · | · | -1.5 | 12.7
CCCn1c(C)cc(C(=O)CN2C(=O)c3ccccc3C2=O)c1C | -6.4 | 36.4 | -6.0 | -42.4 | -18.9 | -31.0
SMILES | EBV LMP1 NFkB | TWEAK Fn14 block | TROY NFkB inh | PAX8 inh HTS | LGR2 antag | EWS-Fli block
C[C@H]1CN([C@@H](C)CO)S(=O)(=O)c2ccc(-c3ccc(C#N)cc3)cc2O[C@H]1CN(C)Cc1ccccn1 | · | · | · | 7.1 | -5.5 | 2.3
O=S(=O)(c1ccccc1)N1CCN(c2ncnc3sc(-c4ccccc4)cc23)CC1 | 23.1 | 81.4* | 37.4 | -16.6 | · | ·
O=C(CCl)N(c1ccccc1)C1CCS(=O)(=O)C1 (stereo not drawn) | 11.8 | 52.9* | 4.7 | 43.9 | -14.3 | ·
O=C(CNC(=O)c1ccccc1)N/N=C/C=C/c1ccccc1 | 0.9 | 6.9 | -9.2 | -2.5 | 2.2 | ·
C[C@@H]1CN([C@@H](C)CO)C(=O)Cc2cc(NS(=O)(=O)c3cn(C)cn3)ccc2O[C@@H]1CN(C)S(C)(=O)=O | · | · | · | -3.4 | -25.7 | -4.1
S=c1[nH]nc(-c2ccccn2)n1/N=C/c1cccc2ccccc12 | -6.5 | 13.2 | 6.0 | 121.8* | 9.1 | 3.1
O=C1c2ccccc2-c2nnc(-c3ccccc3)cc21 | 3.9 | 71.6* | -20.5 | · | · | ·
COc1ccc(C(CC(=O)N2CCCC2)C(C)C)cc1 (stereo not drawn) | 1.7 | 17.1 | -9.0 | 1.3 | 15.2 | 5.6
COc1cccc(-c2cccc(-c3nc(C(=O)NCc4ccc(Oc5ccccc5)cc4)cc4c3[C@@H](CCO)N(S(=O)C(C)(C)C)C4)c2)c1 (stereo partly drawn) | · | · | · | 7.7 | -7.2 | -7.1
CCCCCCCCNc1ncnc2ccccc12 | -5.3 | 36.4 | 8.1 | · | · | ·
C[C@@H]1CN([C@@H](C)CO)C(=O)Cc2cc(NC(=O)Nc3ccccc3)ccc2O[C@H]1CN(C)Cc1ccncc1 | · | · | · | 16.1 | 6.3 | 7.8
C[C@@H]1CN([C@@H](C)CO)C(=O)c2cc(C#C[C@@H](C)O)cnc2O[C@@H]1CN(C)C(=O)CN1CCOCC1 | · | · | · | -4.6 | 9.1 | -7.0
CC(C)(C)N=C1NC(=NC(C)(C)C)c2ccccc21 | -0.6 | 52.5* | -22.7 | · | 13.5 | 4.1
N#C[C@H]1[C@H](c2ccc(C#CC3CCCCC3)cc2)[C@H](CO)N1C(=O)Nc1ccc(F)cc1 | · | · | · | 91.8* | 10.5 | 12.0
O=C(O)CCn1cc(/C=C/C(=O)c2ccc(Cl)cc2)c(-c2ccc(Br)cc2)n1 | 2.1 | 59.6* | 17.7 | -4.4 | 26.0 | 19.6
Cc1cc(C)cc(N(CC(=O)Nc2ccc(-c3nc4ccc(C)cc4s3)cc2)S(C)(=O)=O)c1 | -27.1 | 6.6 | -20.1 | -114.0 | -15.9 | ·
CCNc1ccc(Br)cc(C(=O)/C=C/c2ccc(Cl)cc2Cl)c1=O | 48.6* | 3.1 | 14.7 | · | · | ·
C=CCN1C(=O)/C(=C/c2ccc(OC(C)=O)c(OCC)c2[N+](=O)[O-])SC1=S | 4.6 | 59.9* | 43.0 | 99.6* | 20.1 | -122.9
Cc1ccc2c(c1)C1(OCCCO1)C(=O)N2CC#N | -0.1 | 8.4 | 10.0 | -0.3 | 0.3 | -6.3
CCCCC#Cc1ccc2c(c1)COc1c3ccccc3nn1-2 | -20.6 | 11.0 | -45.2 | -67.5 | · | -98.3
O=C1CC(c2ccccc2)=NN1c1ccccc1 | 0.7 | -18.4 | 52.3* | 8.2 | -1.2 | 7.0
